p53ts 39C tox: kills p53ts cells at the nonpermissive temperature. H1299-p53A138V viability at 39C, ATP luminescence, 24 h. Potency, µM (top dose mostly 46.1 µM), most hits filed as cytotoxic. 130,000 compounds, 1.5% hits; further: nearly all actives have a fitted effect of over 55% in size
p53ts 32C tox: p53ts cell cytotoxicity, permissive temperature | H1299-p53A138V at 32C, ATP luminescence viability, 24 h | Potency, µM (highest dose often 46.1 µM), actives largely listed as cytotoxic | 130,000 compounds, 0.93% hits; further: nearly all actives have a fitted effect of over 55% in size
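Viability by ATPlite luminescence after 24 h compound treatment (up to 46 uM) at the permissive 32C. Cells are H1299 carrying p53 A138V. Scale runs from DMSO basal to 100 uM tamoxifen as full kill; AC50 from Hill fits.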
Imprint erasure: induces erasure of genomic imprints in mouse ES cells. mouse ES Peg3-LacZ reporter, beta-gal luminescence, 40 h. Potency, µM (series often up to 60.7 µM), hits mostly activators. 110,000 compounds, 0.02% hits. AID 1948
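Imprint erasure is scored as LacZ activity from the silenced maternal Peg3 allele in feeder-free female ES cells cultured 40 h with LIF. Luminescence is normalized to in-plate negative controls and fitted to the Hill equation.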
A number is an active result; - = inactive; ? = inconclusive; . = no result given; ! = not active in a repeat; [ ] = another dose, or the depositor's remark. Hits are enriched below; roughly 1.8% of the tested compounds scored in any of these assays. The call rests on the fitted dose curve; in most records, active means well fitted curve in the direction sought with a large enough effect; inconclusive means small, poorly fitted or top-dose-only effect, or another doubt; inactive means no such curve, though single readings can be large; an effect the other way counts as inactive or inconclusive.

SMILES | p53ts 39C tox | p53ts 32C tox | Imprint erasure
CC(C)C[C@H](NC(=O)[C@@H](O)[C@@H](N)Cc1ccccc1)C(=O)O | - | - | .
c1cncc(-c2csc(NCc3ccco3)n2)c1 | - | - | .
COc1ccc2c3c(ccc2c1)N[C@H](C(=O)O)CC3 | ? | ? | -[10.9 µM]
CCCS(=O)(=O)c1ncc(Cl)c(C(=O)N(Cc2ccccc2)Cc2ccco2)n1 | 3.16µM | ? | -[10.9 µM]
COc1ccc(-c2cn3cc(C)ccc3n2)cc1OC | 13µM | 10µM | -
COC(=O)c1cc2oc3ccccc3c2n1CC(=O)Nc1ccc(C)cc1C | - | - | -[10.9 µM]
O=C(Cn1nnc(-c2ccc3c(c2)OCO3)n1)N1CCOCC1 | - | - | -
Cc1cc(C)cc(NC(=O)CSCc2cc(=O)c3ccc(C)c(C)c3[nH]2)c1 | - | - | -[10.9 µM]
CC/C(=C(\c1ccccc1)c1ccc(OCCN(C)C)cc1)c1ccccc1 | 32µM! | 32µM! | -
Cc1ccc2c(c1)Cc1c(nc(-c3ccc(F)cc3)nc1SCC(=O)N1CCCCC1)O2 | - | - | -[10.9 µM]
CCOc1ccc(NC(=O)c2ccccc2OC)cc1 | 3.98µM | 12.6µM | -
Cc1ccccc1OC(=O)c1cc(-c2ccc3c(c2)OCCO3)on1 | ? | ? | -[10.9 µM]
COc1ccc(C2C3=C(CCCC3=O)Nc3nc4ccccc4n32)c(OC)c1OC (stereo not drawn) | - | - | -
Cc1cccc(OC(=O)c2cc(-c3ccc4c(c3)OCCO4)on2)c1C | ? | 20µM | -[10.9 µM]
COc1cc(C(=O)Nc2ccc3oc(-c4ccccc4)nc3c2)cc(OC)c1OC | 13µM | ? | -[10.9 µM]
CCC(CC)C(=O)Nc1nc2c(s1)CC(C)CC2 (stereo not drawn) | - | - | -[10.9 µM]
CCn1c(=NC(=O)c2ccc3c(c2)OCCO3)sc2c(C)ccc(OC)c21 | 10µM | - | -[10.9 µM]
Fc1ccc(-n2cc(-c3ccccc3)c3c(NC4CCCCC4)ncnc32)cc1 | - | - | -[10.9 µM]
O=C(CSc1nc2ccccc2o1)Nc1nc2c(s1)CCCC2 | 12.6µM | ? | -
Cc1ccc(S(=O)(=O)c2c(C)nn(C(C)(C)C)c2OC(=O)c2cccs2)cc1 | 16µM | ? | -
CC(C)(C)OC(=O)N1CCC(c2c(C(=O)N3CCN(C(=O)c4ccco4)CC3)cnn2-c2ccccc2)CC1 | - | - | -[10.9 µM]
COc1cccc(-c2cc(NCc3cnc(C)cn3)ncn2)c1 | - | - | -
CCc1nn2cc(-c3ccccc3)nc2s1 | 15.8µM | 10µM | -
COC(=O)c1sccc1S(=O)(=O)N(CC(=O)NCc1ccccc1)c1ccccc1 | - | - | -[10.9 µM]
Cc1ccc(NS(=O)(=O)c2ccc3[nH]c4c(c3c2)CCCCCC4)cc1 | ? | - | -[10.9 µM]
SMILES | p53ts 39C tox | p53ts 32C tox | Imprint erasure
COCCCn1c(SCc2cccc(Cl)c2)nc2c(sc3ccccc32)c1=O | - | - | -[10.9 µM]
CCOc1ccc(NC(=O)c2ccccc2O)cc1 | 7.94µM | 7.94µM | -
CN1CCN(CCCN2c3ccccc3Sc3ccc(S(=O)(=O)N(C)C)cc32)CC1 | - | - | -
COCc1cc(=O)n2c(-c3ccccc3OC)n[nH]c2n1 | - | - | -
CCOc1ccc(CNC(=O)c2cnc3sc(N4CCCCCC4)nn3c2=O)cc1OC | - | - | -[10.9 µM]
Cc1ccc(-n2nc3c(N4CCC(C(=O)NC5CCC(C)CC5)CC4)nnc(C)c3c2C)cc1 (stereo not drawn) | - | - | -[10.9 µM]
CC(C)(C)c1ccc(-c2nc(SCCCOc3ccccc3)n3[nH]c(=O)cc3n2)cc1 | 20µM | - | -[10.9 µM]
Cc1cccc(CCNC(=O)c2ccc3c(c2)nc2n3CCCCC2)c1 | 7.9µM | 13µM | -[10.9 µM]
CCCOCc1cc(CN2CCN(c3ccccc3OC)CC2)c(O)c2ncccc12 | 10µM | 15.8µM | -[10.9 µM]
N#CCCn1cc(C(CC(=O)c2ccc(Br)cc2)C(=O)O)c2ccccc21 (stereo not drawn) | - | - | -
CCc1nnc(SCC(=O)N(C)c2ccccc2)c2cc3sccc3n12 | 25µM | - | -[10.9 µM]
COc1ccccc1C(=O)Nc1ccc(-c2cc(C(F)(F)F)nn2-c2ccccc2)cc1 | - | - | -[10.9 µM]
CCCSc1ncc(Cl)c(C(=O)Nc2ccc(S(=O)(=O)N(C)c3ccccc3)cc2)n1 | - | - | -[10.9 µM]
Cc1cccc(C)c1Nc1nc2ccccc2o1 | - | - | -
CCOc1ccc(C(=O)Nc2ccc3oc(-c4ccc(Br)cc4)nc3c2)cc1 | - | - | -[10.9 µM]
Cn1c(SCc2ccc(F)cc2)nc2ccc(C(=O)NCc3cccc(Cl)c3)cc21 | - | - | -[10.9 µM]
Fc1ccc(-n2ncc3c(N4CCCCCC4)ncnc32)cc1 | 5.01µM | ? | -[10.9 µM]
CN1CCN(CCCBr)CC1 | -[9.22 µM] | -[9.22 µM] | -[10.9 µM]
COc1cccc(NC(=O)C2CCN(c3ccc(Sc4ccc(C)cc4)nn3)CC2)c1 | - | - | -[10.9 µM]
Cc1ccc(C)c(N2CCN(C(=O)c3ccc(Nc4nc5ccccc5n5nnnc45)cc3)CC2)c1 | - | - | -[10.9 µM]
c1ccc(-c2noc(-c3ccc4ccccc4c3)n2)nc1 | 0.63µM | 0.32µM | -
O=C(Nc1ccc(N2CCOCC2)cc1)c1ccncc1 | - | - | .
O=C(OCc1ccco1)c1ccc2c(c1)N(Cc1ccc([N+](=O)[O-])cc1)C(=O)c1ccccc1S2 | - | - | -[10.9 µM]
Cc1nn(C(=O)c2ccccc2)c(C)c1Sc1ccc(Cl)cc1 | - | - | -[10.9 µM]
NC(=O)N/N=C1\CC[C@H](O)C[C@@H]1CC(=O)O | -[9.22 µM] | -[9.22 µM] | -[10.9 µM]
SMILES | p53ts 39C tox | p53ts 32C tox | Imprint erasure
Nn1c(-c2cccs2)nc2sc3c(c2c1=O)CCCC3 | ? | 10µM | -
COCCNC(=O)c1ccc(Cn2c(SCC(=O)NC(C)C)nc3ccccc3c2=O)cc1 | - | - | -[10.9 µM]
O=C1c2ccccc2-c2onc3c(N4CCN(C5CCCCC5)CC4)cc(NCCO)c1c23 | - | - | -[10.9 µM]
O=c1c(-c2ccccc2)coc2cc(O)cc(O)c12 | ? | ? | -
CCOc1cc(/C=N/NC(=O)c2cc(-c3cccc(OC)c3)n[nH]2)ccc1O | - | - | .
CN(C)CCN(Cc1ccco1)C(=O)c1oc2ccccc2c1NC(=O)c1cccc(F)c1 | 10µM | - | ?
Cc1ccc(S(=O)(=O)c2c(C)nn(C(C)(C)C)c2OC(=O)C(C)(C)C)cc1 | - | - | -
O=C1c2ccccc2-c2onc3ccc(NCCCn4ccnc4)c1c23 | ? | - | -
CCOc1ccccc1C(=O)Nc1cccc2ccc(C)nc12 | - | - | -[10.9 µM]
O=C(Nc1nnc(SCC(=O)N2CCCc3ccccc32)s1)c1ccccc1 | 8.91µM | . | .
Cc1cc(C)cc(NC(=O)N2CCC(CN3CCc4ccccc4C3)CC2)c1 | . | - | .
O=C(O)c1cccc(CN2CCCCC2)c1 | -[9.22 µM] | -[9.22 µM] | -[10.9 µM]
O=C(O)c1ccc(N2C(=O)c3[nH]nc(-c4ccccc4)c3C2c2cccc(F)c2)cc1 (stereo not drawn) | - | - | -[10.9 µM]
CCSc1nc2ccccc2n1S(=O)(=O)c1ccccc1 | - | - | -
